# KB-3-1 cytotox = qHTS assay for MDR1-selective chemotherapeutics: Primary screen using the parental adenocarcinoma cell KB-3-1; Potency, µM (doses to about 46.1 µM), most hits filed as cytotoxic; KB-3-1 viability, CellTiter-Glo ATP luminescence, 72 h; 1.4% of 400,000 active; AID 1347075, 2019; further: on the % scale 0 is the no-effect control and ±100 the full control effect; nearly all actives have a fitted effect of over 60% in size
#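 Cells are dispensed, compounds pinned in, plates held at 37 °C for 72 h, then CellTiter-Glo is added and luminescence read after 10 minutes. Cell line: parental KB-3-1 in phenol-red-free DMEM, 10% FBS.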
# MCF10A rerep = A quantitative high throughput screen for small molecules that induce DNA re-replication in MCF 10a normal breast cells; MCF 10A DNA re-replication, Hoechst nuclear intensity, 48 h; Potency, µM (titrated, usually from 46.1 µM), for inactives: top-dose activity, positive = re-replication, most hits filed as activators; 2.9% of 350,000 active; AID 624296, 2012; further: % of control where 0% means no effect; nearly all actives have a fitted effect of over 50% in size
# SW480 rerep = A quantitative high throughput screen for small molecules that induce DNA re-replication in SW480 colon adenocarcinoma cells. SW480 DNA re-replication, Hoechst DNA content imaging, 48 h. Potency, µM (titrated, usually from 46.1 µM), inactives show top-dose re-replication activation, most hits filed as activators. 1.8% of 340,000 active. AID 624297, 2012; further: % of control where 0% means no effect; nearly all actives have a fitted effect of over 55% in size
#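 250 cells/well; 23 nL cpd via pin tool; 48 hr, 37 C, 5% CO2; Hoechst 40 min; imager read of total nuclear intensity, ex 405/em 500-530 nm.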
# PINK1 expr mod = A Quantitative High throughput Screen to Identify Chemical Modulators of PINK1 Expression; Potency, µM (titrated, usually from 76.6 µM), inactives show at the top dose activation (PINK1 increase), hits mostly activators; 0.2% of 410,000 active; AID 624263, 2012; PINK1 immunofluorescence, high-content cytometry, 24 h; active means well fitted activation curve with a large enough effect; inconclusive means small, poorly fitted or top-dose-only effect; cell line not stated here; further: % of control where 0% means no effect; nearly all actives have a fitted effect of over 65% in size
#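 Decision-based qHTS: stable cells, 24 h exposure to five compound concentrations, CCCP as control. Fixed cells stained for PINK1 plus nuclear, mitochondrial and cell markers, cytometer read.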
# KB-V1 cytotox = qHTS assay for MDR1-selective chemotherapeutics: Primary screen using the drug-selected MDR subline cells KB-V1; KB-V1 MDR cells viability, CellTiter-Glo, 72 h; Potency, µM (series often up to 46.1 µM), most hits filed as cytotoxic; 3.4% of 400,000 active; further: on the % scale 0 is the no-effect control and ±100 the full control effect; nearly all actives have a fitted effect of over 60% in size
#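 Readout: CellTiter-Glo luminescence, 10 min after addition. Cells: KB-V1 MDR subline, 72 h at 37 degrees C with compound. Analysis: corrected, normalized data fitted to concentration-effect curves.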
# * hit, by the source's call; i = inactive; ? = inconclusive; · = no result given; ! = not confirmed by another sample; [ ] = another dose, or the depositor's remark. Shown are actives, neighbours in structure and some others; about 6.7% of the full set was active somewhere. Unless noted, the call rests on the fitted dose curve; in most records, active means well fitted curve in the direction sought with a large enough effect; inconclusive means small, poorly fitted or top-dose-only effect, or another doubt; inactive means no such curve, though single readings can be large; an effect the other way counts as inactive or inconclusive. Potency means the concentration at half of the fitted maximal effect.
SMILES,KB-3-1 cytotox,MCF10A rerep,SW480 rerep,PINK1 expr mod,KB-V1 cytotox
COc1cc(OC)cc(-c2nc3ccccc3c(=O)n2OC(=O)c2ccccc2C)c1,i,16µM*,0%,8%,?
CCC(Oc1ccccc1)C(=O)Nc1nnc(S(=O)(=O)N(CC)CC)s1 (stereo not drawn),i,·,·,2%,i
O=C(CN1CCN(CCC(=O)Nc2ccccc2F)CC1)Nc1ccc(Cl)cc1,i,3%,-3%,1%,4.6µM*
Cc1cc(=O)[nH]c(N/N=C/c2c(C)nn(-c3ccccc3)c2Cl)n1,i,?,9%,6%,?
C=CCn1c(O)c(N=NC(=S)Nc2ccc(OC)cc2)c2ccccc21,?,1%,2%,6%,i
Cc1ccc(NC(=O)c2ccccc2[N+](=O)[O-])nc1,?,?,?,8%,i
COc1c2ccoc2cc2oc(=O)ccc12,i,-3%,-1%,-1%,26µM*
Cc1ccc(NC(=O)c2cnccn2)cc1S(=O)(=O)N(C)C,i,-7%,·,0%,i
CCOc1cc(-c2nnc(SCC(=O)NCc3ccccc3)nc2-c2ccc(OC)c(OCC)c2)ccc1OC,·,·,·,13%,·
CC(C)Cc1nn2c(=O)cc(COC(=O)c3cccc(NC(=O)CCc4ccccc4)c3)nc2s1,·,·,·,1%,·
CCOc1ccc(S(=O)(=O)Nc2cc3c(C(=O)OC)c(COC)oc3c3ccccc23)cc1,3.7µM*,·,·,4%,15µM*
CCOC(=O)c1cccc(NC(=O)CC2C(=O)N(c3ccc(Cl)cc3)C(=O)N2C2CCCC2)c1 (stereo not drawn),·,·,·,1%,·
N#Cc1nc(-c2cccc3ccccc23)oc1NCCN1CCOCC1,i,16µM*,?,?,i
COc1cccc(CN2C(=O)C(C)N(C(=O)c3c(F)cccc3F)c3ccccc32)c1 (stereo not drawn),?,?,3%,0%,i
CCN(CC(=O)Nc1ccc2c(c1)OCCO2)Cc1cc(=O)oc2c(C)c(C)ccc12,i,-1%,6%,0%,4.1µM*
Cc1cc(NC(=O)CSCC(=O)Nc2ccccc2Oc2ccccc2)no1,?,21%,-9%,0%,10µM*
CCOc1ccc(NC(=O)CSc2ccc(-c3ccco3)nn2)cc1,i,1%,-6%,0%,i
O=C(CSc1nnc(CN2CCOCC2)n1-c1ccc(Cl)cc1)Nc1ccc2c(c1)OCO2,i,1%,2%,-1%[38.3 µM],10µM*
COc1ccccc1NC(=O)CSc1nnc(COc2ccc(Cl)cc2)n1Cc1ccco1,i,?,-3%,-2%,i
O=C(NCc1ccc2c(c1)OCO2)NC1CCCCC1,i,0%,1%,7%,i
CCOC(=O)c1cc2c(ccn2C)n1CC(=O)N(CC)CC,i,-17%,-16%,5%,i
CCN(CC)CCNC(=O)CCN1N=C(c2ccccc2)CCC1=O,i,-1%,1%,-1%,i
COc1ccc(NC(=O)c2[nH]c(C)c(C(C)=O)c2C)cc1Cl,i,?,?,0%,i
COc1cc2c(cc1OC)CN(C(=O)c1cccc(S(=O)(=O)N3CCc4ccccc43)c1)CC2,i,?,25%,-1%,21µM*
Cc1ccc2nc(C)c3c(c2c1)N(c1ccc(F)cc1)CC3,?,18µM*,-8%,0%,?
SMILES,KB-3-1 cytotox,MCF10A rerep,SW480 rerep,PINK1 expr mod,KB-V1 cytotox
Cc1ccc(-c2nnc(CSc3nnc(COc4ccccc4)n3-c3ccccc3)o2)cc1,i,12µM*,12%,-1%,i
CN1CCN(c2ncc3c(n2)CCN(Cc2ccc(Br)s2)C3)CC1,i,·,·,0%,i
O=C(Nc1ccc2c(c1)OCO2)c1ccc(Br)c(S(=O)(=O)N2CCCC2)c1,?,17%,-7%,0%,5.2µM*
Cc1cc(OC2CCCCC2)nc(-c2ccccc2O)n1,i,21µM*,10%,12%,i
CC1=NN(C(N)=S)C(=O)C1N=Nc1ccc(Cl)cc1Cl (stereo not drawn),i,0%,-1%,1%,?
CC1(C(=O)NCc2ccccc2Br)CCN1Cc1ccccc1OC(F)F (stereo not drawn),i,·,·,8%,23µM*
O=C(NNC(=O)c1cc(-c2ccc(Cl)cc2Cl)nc2ccccc12)Nc1ccccc1,?,?,?,4%,23µM*
COC(=O)c1ccc(NS(=O)(=O)c2ccc3[nH]c4c(c3c2)CCCCC4)cc1,?,·,·,5%,23µM*
CCc1ccc(C(=O)CSc2nc3cc(S(=O)(=O)N4CCOCC4)ccc3n2CC)cc1,i,-2%,13%,1%,21µM*
O=C(c1cc(-c2cccc(O)c2)on1)N1CCN(C(c2ccccc2)c2ccccc2)CC1,18µM*,6.5µM*,18%,-1%,?
CCN(CC)c1ccc(N=Cc2ccc(N(CC)CC)cc2O)cc1,?,-11%,?,?,i
CCOC(=O)c1cnc(-n2nc(C)cc2C)nc1NNc1nc(-c2ccccc2)cc(-c2ccccc2)n1,26µM*,?,?,?,?
CCOc1ccc(Nc2oc(-c3ccc(Cl)cc3)nc2C#N)cc1,?,21µM*,?,4%,?
COc1cc(/C=C/CN2CCOc3ccc(C(O)c4cccnc4)cc3C2)ccc1O (stereo not drawn),·,·,·,1%,·
CCCN(CCC)S(=O)(=O)c1ccc(C(=O)Nc2nnc(CSC)o2)cc1,6.5µM*,?,21%,0%,7.3µM*
CCCCOc1ccc(C2CC(=O)NC2=O)cc1 (stereo not drawn),i,-5%,-8%,-1%[38.3 µM],?
Cc1oc2c(cc(NS(=O)(=O)c3cccs3)c3ccccc32)c1C(=O)OC(C)C,i,13µM*,0%,-2%,i
CNC(=O)c1sc2nc(-c3ccc(OC)cc3)cn2c1C,i,-5%,-18%,-1%,i
N#C/C(=C\c1c(N2CCCCCC2)nc2ccccn2c1=O)C(=O)NCc1ccco1,i,?,-36%,2%,i
O=S(=O)(c1ccc(Br)cc1)N1CCCN(Cc2cccc(F)c2)CC1,i,?,21µM*!,2%,i

# Source: PubChem
